Reference: ChEMBL document CHEMBL1961873, “Compounds: GSK PKIS; Assays: Nanosyn kinase panel” (2012)

Legend:
[1] = molecular target: Protein kinase C gamma type (Homo sapiens) (UniProt P05129); conditions: at 1 µM;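 also: each value is an averaged percent inhibition of the enzyme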
[2] = molecular target: T1, Protein kinase C iota type (Homo sapiens) (UniProt P41743); conditions: at 0.1 µM
T1 sequence (whole entry): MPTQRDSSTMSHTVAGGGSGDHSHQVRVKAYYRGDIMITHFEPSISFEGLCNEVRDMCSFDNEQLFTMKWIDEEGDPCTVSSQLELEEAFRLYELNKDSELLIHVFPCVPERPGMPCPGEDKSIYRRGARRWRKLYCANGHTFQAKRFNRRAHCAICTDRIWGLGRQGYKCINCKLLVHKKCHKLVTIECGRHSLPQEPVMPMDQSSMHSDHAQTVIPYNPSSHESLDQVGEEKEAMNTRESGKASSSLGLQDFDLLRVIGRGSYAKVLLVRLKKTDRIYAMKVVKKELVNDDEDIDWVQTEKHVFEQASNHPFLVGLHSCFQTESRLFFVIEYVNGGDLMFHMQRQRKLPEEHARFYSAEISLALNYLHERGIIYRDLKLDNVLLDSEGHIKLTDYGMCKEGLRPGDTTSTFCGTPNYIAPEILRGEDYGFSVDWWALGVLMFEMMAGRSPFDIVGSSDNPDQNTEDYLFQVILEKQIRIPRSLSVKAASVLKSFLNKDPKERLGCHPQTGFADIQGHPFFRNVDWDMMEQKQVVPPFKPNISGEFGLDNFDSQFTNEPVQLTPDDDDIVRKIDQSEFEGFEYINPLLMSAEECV

[3] = molecular target: T1, Protein kinase C iota type (Homo sapiens); conditions: at 1 µM
[4] = molecular target: Protein kinase C theta type (Homo sapiens) (UniProt Q04759); conditions: at 0.1 µM
[5] = molecular target: Protein kinase C theta type (Homo sapiens) (UniProt Q04759); conditions: at 1 µM
[6] = molecular target: Protein kinase C beta type (Homo sapiens) (UniProt P05771); conditions: at 0.1 µM
[7] = molecular target: Protein kinase C beta type (Homo sapiens) (UniProt P05771); conditions: at 1 µM
[8] = molecular target: T2, Serine/threonine-protein kinase D1 (Homo sapiens) (UniProt Q15139); conditions: at 0.1 µM
T2 sequence (whole entry): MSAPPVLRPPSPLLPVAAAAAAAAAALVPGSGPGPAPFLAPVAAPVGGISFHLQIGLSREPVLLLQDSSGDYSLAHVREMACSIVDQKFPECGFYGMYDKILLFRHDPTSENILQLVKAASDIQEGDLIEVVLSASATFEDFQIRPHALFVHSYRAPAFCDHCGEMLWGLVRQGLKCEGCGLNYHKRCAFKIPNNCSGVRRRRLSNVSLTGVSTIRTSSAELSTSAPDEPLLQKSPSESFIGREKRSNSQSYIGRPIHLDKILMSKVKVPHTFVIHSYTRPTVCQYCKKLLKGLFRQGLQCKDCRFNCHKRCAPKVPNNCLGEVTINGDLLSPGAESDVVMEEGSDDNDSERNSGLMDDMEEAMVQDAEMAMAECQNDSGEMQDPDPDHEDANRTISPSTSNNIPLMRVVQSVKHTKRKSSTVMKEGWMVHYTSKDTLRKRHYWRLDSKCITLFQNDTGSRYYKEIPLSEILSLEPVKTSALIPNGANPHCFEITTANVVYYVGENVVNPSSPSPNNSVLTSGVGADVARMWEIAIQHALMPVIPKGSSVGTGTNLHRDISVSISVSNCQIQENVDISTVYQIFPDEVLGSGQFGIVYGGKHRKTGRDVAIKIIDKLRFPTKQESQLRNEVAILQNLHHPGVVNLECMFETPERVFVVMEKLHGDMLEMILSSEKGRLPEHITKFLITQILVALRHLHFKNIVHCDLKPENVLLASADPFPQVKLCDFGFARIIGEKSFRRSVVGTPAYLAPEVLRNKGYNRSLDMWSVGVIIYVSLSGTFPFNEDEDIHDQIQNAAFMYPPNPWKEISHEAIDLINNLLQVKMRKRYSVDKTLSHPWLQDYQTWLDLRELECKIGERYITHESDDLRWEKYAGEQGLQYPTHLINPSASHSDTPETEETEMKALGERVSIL

[9] = molecular target: T2, Serine/threonine-protein kinase D1 (Homo sapiens); conditions: at 1 µM
[10] = molecular target: T3, Serine/threonine-protein kinase D2 (Homo sapiens) (UniProt Q9BZL6); conditions: at 0.1 µM
T3 sequence (whole entry): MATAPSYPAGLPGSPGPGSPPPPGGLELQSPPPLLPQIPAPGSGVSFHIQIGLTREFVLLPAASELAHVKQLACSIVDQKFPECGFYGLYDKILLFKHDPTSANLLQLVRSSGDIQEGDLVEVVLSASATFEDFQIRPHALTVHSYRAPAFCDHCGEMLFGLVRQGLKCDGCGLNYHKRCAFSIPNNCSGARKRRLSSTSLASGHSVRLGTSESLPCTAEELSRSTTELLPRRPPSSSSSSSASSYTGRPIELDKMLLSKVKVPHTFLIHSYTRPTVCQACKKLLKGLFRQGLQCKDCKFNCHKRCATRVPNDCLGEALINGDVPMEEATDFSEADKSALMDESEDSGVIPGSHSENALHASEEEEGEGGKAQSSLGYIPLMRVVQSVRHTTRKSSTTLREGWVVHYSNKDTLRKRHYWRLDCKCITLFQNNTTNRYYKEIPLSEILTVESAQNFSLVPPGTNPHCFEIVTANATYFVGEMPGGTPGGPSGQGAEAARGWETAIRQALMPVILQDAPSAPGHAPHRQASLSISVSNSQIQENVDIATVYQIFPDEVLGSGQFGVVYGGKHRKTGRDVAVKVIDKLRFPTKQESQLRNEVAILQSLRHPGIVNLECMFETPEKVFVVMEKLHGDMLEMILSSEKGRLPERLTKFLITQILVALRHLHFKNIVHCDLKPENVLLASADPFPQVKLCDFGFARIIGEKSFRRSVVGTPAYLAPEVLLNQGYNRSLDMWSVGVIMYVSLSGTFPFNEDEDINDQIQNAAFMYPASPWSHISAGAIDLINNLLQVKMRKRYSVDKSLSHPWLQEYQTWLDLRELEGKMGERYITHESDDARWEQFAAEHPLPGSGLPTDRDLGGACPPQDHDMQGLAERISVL

[11] = molecular target: T3, Serine/threonine-protein kinase D2 (Homo sapiens); conditions: at 1 µM
[12] = molecular target: T4, Serine/threonine-protein kinase D3 (Homo sapiens) (UniProt O94806); conditions: at 0.1 µM
T4 sequence (whole entry): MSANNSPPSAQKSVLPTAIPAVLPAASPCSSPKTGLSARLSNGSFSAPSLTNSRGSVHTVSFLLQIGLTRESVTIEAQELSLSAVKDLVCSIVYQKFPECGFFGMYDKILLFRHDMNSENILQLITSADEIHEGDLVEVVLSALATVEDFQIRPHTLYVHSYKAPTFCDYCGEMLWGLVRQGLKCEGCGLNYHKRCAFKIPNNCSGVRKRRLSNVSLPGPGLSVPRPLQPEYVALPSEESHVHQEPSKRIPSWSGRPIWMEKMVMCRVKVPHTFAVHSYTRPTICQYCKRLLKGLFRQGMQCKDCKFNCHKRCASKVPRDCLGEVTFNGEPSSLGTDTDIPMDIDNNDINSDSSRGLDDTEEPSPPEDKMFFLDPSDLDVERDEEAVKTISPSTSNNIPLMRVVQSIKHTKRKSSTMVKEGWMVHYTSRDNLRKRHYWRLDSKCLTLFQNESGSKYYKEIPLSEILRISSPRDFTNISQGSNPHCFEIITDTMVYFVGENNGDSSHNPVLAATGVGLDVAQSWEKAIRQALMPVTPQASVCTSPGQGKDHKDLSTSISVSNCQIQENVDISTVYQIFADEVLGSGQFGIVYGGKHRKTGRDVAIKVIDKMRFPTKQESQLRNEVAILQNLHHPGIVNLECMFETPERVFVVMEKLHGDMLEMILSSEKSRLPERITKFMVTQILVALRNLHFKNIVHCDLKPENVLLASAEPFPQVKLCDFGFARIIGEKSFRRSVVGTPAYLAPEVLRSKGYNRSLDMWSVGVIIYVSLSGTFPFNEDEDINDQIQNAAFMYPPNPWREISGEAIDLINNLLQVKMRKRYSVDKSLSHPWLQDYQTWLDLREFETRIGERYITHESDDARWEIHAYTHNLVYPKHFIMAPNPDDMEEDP

[13] = molecular target: T4, Serine/threonine-protein kinase D3 (Homo sapiens); conditions: at 1 µM
[14] = molecular target: T5, cGMP-dependent protein kinase 1 (Homo sapiens) (UniProt Q13976); conditions: at 0.1 µM
T5 sequence (whole entry): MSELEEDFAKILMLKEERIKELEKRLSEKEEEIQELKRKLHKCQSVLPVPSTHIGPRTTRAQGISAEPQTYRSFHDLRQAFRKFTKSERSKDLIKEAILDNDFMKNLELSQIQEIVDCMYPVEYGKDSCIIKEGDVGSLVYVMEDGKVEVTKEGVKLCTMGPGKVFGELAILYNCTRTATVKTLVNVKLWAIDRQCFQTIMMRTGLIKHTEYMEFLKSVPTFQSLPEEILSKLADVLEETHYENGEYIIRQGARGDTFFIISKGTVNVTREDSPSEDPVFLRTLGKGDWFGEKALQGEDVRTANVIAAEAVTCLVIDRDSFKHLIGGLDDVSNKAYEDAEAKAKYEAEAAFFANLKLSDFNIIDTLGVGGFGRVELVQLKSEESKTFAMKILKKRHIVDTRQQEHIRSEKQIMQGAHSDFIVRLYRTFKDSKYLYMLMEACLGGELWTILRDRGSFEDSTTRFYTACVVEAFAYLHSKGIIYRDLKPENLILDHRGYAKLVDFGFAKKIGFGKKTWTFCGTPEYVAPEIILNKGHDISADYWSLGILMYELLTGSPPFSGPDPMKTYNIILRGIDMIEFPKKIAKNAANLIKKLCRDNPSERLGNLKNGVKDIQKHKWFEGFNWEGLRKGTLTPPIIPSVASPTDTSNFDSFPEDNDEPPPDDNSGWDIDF

[15] = molecular target: T5, cGMP-dependent protein kinase 1 (Homo sapiens); conditions: at 1 µM
[16] = molecular target: T6, cGMP-dependent protein kinase 2 (Homo sapiens) (UniProt Q13237); conditions: at 0.1 µM
T6 sequence (whole entry): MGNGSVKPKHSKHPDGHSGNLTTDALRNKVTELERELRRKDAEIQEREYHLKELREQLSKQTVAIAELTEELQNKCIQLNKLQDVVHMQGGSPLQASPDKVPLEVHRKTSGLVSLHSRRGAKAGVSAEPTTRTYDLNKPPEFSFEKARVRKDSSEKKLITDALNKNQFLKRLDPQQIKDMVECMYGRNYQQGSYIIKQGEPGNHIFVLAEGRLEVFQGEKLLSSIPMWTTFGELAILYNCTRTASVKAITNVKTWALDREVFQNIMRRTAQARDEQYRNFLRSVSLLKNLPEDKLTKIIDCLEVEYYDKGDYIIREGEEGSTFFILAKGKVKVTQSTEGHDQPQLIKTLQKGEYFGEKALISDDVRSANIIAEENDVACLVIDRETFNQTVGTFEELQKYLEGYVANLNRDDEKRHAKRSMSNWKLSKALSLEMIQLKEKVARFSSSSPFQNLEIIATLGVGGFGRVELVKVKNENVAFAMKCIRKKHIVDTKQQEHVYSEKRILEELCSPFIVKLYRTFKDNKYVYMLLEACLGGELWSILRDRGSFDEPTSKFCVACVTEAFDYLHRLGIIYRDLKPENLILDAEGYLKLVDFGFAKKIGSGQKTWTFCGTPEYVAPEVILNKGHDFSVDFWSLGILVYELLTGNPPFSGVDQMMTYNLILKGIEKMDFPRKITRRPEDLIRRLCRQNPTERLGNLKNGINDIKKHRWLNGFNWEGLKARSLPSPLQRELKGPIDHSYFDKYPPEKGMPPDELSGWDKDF

[17] = molecular target: T6, cGMP-dependent protein kinase 2 (Homo sapiens); conditions: at 1 µM
[18] = molecular target: T7, cAMP-dependent protein kinase catalytic subunit PRKX (Homo sapiens) (UniProt P51817); conditions: at 0.1 µM
T7 sequence (whole entry): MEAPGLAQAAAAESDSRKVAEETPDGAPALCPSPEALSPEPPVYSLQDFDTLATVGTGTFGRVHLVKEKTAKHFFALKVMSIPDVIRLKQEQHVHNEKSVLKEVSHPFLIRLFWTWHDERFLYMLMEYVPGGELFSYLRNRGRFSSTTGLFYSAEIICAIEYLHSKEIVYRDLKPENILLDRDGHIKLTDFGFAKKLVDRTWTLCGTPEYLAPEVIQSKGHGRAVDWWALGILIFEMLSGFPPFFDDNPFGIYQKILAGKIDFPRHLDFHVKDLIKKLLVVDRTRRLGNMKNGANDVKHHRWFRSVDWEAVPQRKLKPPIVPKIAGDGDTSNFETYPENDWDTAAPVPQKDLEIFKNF

[19] = molecular target: T7, cAMP-dependent protein kinase catalytic subunit PRKX (Homo sapiens); conditions: at 1 µM
[20] = molecular target: Rho-associated protein kinase 1 (Homo sapiens) (UniProt Q13464); conditions: at 0.1 µM;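 also: values are mean percent inhibition of ROCK1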
Sequence of Rho-associated protein kinase 1 (Homo sapiens) (Q13464 2-1354 limits assumed): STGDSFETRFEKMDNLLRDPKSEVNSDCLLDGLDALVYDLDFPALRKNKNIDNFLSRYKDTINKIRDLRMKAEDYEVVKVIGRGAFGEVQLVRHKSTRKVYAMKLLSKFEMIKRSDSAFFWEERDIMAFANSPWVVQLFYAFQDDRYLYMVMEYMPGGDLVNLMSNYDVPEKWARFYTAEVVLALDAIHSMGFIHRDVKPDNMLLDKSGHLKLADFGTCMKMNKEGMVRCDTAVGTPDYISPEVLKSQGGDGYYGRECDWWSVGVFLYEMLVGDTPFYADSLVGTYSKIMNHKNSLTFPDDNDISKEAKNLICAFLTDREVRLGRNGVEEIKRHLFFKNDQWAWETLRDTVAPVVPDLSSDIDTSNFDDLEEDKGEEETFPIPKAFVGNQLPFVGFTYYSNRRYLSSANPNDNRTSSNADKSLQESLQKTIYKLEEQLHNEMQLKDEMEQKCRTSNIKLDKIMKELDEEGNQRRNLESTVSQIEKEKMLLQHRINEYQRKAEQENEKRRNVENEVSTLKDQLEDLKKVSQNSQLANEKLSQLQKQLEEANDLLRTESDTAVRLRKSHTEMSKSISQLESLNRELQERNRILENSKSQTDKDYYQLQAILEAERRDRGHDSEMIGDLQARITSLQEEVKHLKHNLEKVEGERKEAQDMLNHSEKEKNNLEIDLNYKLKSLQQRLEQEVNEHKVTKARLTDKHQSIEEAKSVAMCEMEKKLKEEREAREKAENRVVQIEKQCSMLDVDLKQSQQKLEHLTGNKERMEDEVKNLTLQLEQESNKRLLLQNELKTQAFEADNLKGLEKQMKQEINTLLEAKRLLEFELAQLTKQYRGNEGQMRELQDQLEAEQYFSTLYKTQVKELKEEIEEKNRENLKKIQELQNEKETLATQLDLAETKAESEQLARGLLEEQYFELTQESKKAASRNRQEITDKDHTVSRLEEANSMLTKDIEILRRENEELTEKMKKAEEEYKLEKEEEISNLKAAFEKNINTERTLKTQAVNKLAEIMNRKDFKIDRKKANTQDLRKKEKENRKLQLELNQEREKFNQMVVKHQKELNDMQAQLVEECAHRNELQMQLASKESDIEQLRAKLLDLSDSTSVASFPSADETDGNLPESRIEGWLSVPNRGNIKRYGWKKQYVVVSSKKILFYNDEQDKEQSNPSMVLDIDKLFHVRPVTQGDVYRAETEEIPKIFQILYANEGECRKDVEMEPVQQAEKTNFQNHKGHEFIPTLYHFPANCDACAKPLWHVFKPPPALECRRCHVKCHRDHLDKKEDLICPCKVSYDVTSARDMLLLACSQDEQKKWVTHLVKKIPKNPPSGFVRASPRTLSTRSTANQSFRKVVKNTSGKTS

Sequence of Protein kinase C beta type (Homo sapiens) (P05771 2-671 limits assumed): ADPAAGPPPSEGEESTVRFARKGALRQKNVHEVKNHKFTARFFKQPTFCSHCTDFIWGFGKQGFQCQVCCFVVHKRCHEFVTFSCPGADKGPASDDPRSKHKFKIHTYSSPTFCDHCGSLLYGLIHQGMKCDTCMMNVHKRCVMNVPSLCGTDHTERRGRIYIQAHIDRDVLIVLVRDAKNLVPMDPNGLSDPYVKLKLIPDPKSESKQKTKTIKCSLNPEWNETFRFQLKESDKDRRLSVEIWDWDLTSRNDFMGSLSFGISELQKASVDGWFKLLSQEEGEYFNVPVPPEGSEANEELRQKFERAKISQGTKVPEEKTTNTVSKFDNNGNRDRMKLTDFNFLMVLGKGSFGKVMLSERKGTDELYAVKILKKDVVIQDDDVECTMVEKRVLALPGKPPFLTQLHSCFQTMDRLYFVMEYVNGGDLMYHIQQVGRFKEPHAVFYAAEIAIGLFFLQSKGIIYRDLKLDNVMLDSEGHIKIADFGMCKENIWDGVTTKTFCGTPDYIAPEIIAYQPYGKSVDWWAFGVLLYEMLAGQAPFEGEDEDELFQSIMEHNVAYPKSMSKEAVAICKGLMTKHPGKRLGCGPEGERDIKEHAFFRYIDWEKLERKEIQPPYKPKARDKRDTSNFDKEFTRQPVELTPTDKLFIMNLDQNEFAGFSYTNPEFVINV
Sequence of Protein kinase C theta type (Homo sapiens) (Q04759 whole entry, looked up): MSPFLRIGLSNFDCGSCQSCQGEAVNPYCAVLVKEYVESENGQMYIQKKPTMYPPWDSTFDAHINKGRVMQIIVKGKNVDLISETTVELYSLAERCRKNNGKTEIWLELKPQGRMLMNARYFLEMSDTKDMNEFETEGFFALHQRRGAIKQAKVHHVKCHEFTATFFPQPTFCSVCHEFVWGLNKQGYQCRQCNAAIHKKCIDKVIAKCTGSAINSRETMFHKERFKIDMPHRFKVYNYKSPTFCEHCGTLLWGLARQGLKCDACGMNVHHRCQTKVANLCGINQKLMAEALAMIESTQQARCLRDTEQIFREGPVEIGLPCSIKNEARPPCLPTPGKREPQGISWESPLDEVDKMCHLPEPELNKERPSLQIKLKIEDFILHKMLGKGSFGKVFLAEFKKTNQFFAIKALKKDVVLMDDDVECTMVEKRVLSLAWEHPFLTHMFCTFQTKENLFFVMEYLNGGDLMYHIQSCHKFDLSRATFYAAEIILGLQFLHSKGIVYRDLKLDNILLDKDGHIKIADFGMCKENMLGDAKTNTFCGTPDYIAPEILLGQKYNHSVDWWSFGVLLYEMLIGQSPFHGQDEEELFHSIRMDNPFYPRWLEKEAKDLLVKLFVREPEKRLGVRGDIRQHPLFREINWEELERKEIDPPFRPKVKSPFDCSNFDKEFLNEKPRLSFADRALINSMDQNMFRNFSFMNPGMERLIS

Row | SMILES | inhibition [1] | inhibition [2] | inhibition [3] | inhibition [4] | inhibition [5] | inhibition [6] | inhibition [7] | inhibition [8] | inhibition [9] | inhibition [10] | inhibition [11] | inhibition [12] | inhibition [13] | inhibition [14] | inhibition [15] | inhibition [16] | inhibition [17] | inhibition [18] | inhibition [19] | inhibition [20]
1 | NC(=O)c1cccc(Nc2nccc(Nc3cccc(F)c3)n2)c1 | 4.93% | -0.38% | -1.03% | 0.79% | 0.72% | 2.1% | 4.84% | 1.93% | 4.25% | 0.71% | 0.2% | 0.7% | 1.01% | 0.12% | -0.32% | 0.77% | 0.47% | 1.19% | 0.35% | 0.28%
2 | Cc1cc(-c2ccccn2)cc(C)c1/C=C/c1cncc(-c2nn[nH]n2)c1 | 2.83% | 0.86% | 1.38% | 1.86% | 3.08% | 1.2% | 2.79% | 6.68% | 11% | 6.87% | 12.2% | 6.27% | 12.1% | 3.51% | 5.76% | 2.46% | 5.89% | 2% | 2.53% | 2.04%
3 | Cc1cc(Cl)cc2c1NC(=O)C2=NNc1ccc(S(N)(=O)=O)cc1 | 1.99% | 0.57% | 0.13% | 1.67% | 3.19% | 0.04% | 1.07% | 2.49% | 2.15% | 2.28% | 2.34% | 2.25% | 1.81% | 1.17% | 3.27% | 2.01% | 2% | 1.43% | 3.22% | 0.02%
4 | Cc1ccc(O)cc1Nc1ccnc2ccc(S(C)(=O)=O)cc12 | 4.87% | 3.04% | 1.3% | 3.39% | 7.6% | 2.21% | 4.59% | 5.19% | 24.7% | 7.07% | 33.2% | 6.86% | 22.7% | 2.84% | 4.22% | 1.71% | 4.03% | 2.75% | 4.14% | 1.34%
